# Test results taken from the supplement of paper PMC6555819.
# How the values were obtained:
# Experiment in all cases: PBM binding z-score (relative to random genomic background probes); higher = stronger binding; sequences stand for … in GC…GCGATTGACAGCGTAGAATGAAGG
# [1] = test system: FXR:RXRa (NR concentration 270 nM, RXRa partner concentration 90 nM)
# In short: (§1)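 Regression normalization was applied to scanned fluorescence from custom Agilent 4×180K protein-binding microarrays. Before scanning, arrays were incubated 1 h with ligand-free nuclear receptor dimers, and binding was detected with antibodies against each partner (one per run). Binding z-scores use the random background probes as reference.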
# [2] = test system: LXRa:RXRa (NR concentration 270 nM, RXRa partner concentration 90 nM)
# In short: as §1
# [3] = test system: LXRa homodimer (NR concentration 270 nM)
# In short: as §1
# [4] = test system: LXRb:RXRa (NR concentration 270 nM, RXRa partner concentration 90 nM)
# In short: as §1
# [5] = test system: LXRb homodimer (NR concentration 270 nM)
# In short: as §1
# [6] = test system: PPARa:RXRa (NR concentration 270 nM, RXRa partner concentration 90 nM)
# In short: as §1
# [7] = test system: PPARg:RXRa 270nM:90nM, anti-RXR (NR concentration 270 nM, RXRa partner concentration 90 nM)
# In short: as §1
# [8] = test system: PPARg:RXRa 30nM:10nM, anti-RXR (NR concentration 30 nM, RXRa partner concentration 10 nM)
# In short: as §1
# [9] = test system: PPARg:RXRa 90nM:30nM, anti-RXR (NR concentration 90 nM, RXRa partner concentration 30 nM)
# In short: as §1
# [10] = test system: PPARg:RXRa DBDmut IVT, anti-RXR (DBD mutation: RXRa K156A/R161A, NR concentration 270 nM, RXRa partner concentration 90 nM)
# In short: as §1
# [11] = test system: PPARg:RXRa IVT, anti-PPARg (NR concentration 270 nM, RXRa partner concentration 90 nM)
# In short: as §1
# [12] = test system: PPARg DBDmut:RXRa IVT, anti-PPARg (DBD mutation: PPARg1 K132A/R137A, NR concentration 270 nM, RXRa partner concentration 90 nM)
# In short: as §1
# [13] = test system: PPARg DBDmut IVT, anti-PPARg (DBD mutation: PPARg1 K132A/R137A, NR concentration 270 nM)
# In short: as §1
# [14] = test system: PPARg homodimer (NR concentration 180 nM)
# In short: as §1
# [15] = test system: PXR:RXRa (NR concentration 270 nM, RXRa partner concentration 90 nM)
# In short: as §1
# [16] = test system: PXR homodimer (NR concentration 270 nM)
# In short: as §1
# [17] = test system: RARa:RXR (NR concentration 270 nM, RXRa partner concentration 90 nM)
# In short: as §1
# [18] = test system: RARa homodimer (NR concentration 270 nM)
# In short: as §1
# [19] = test system: RARb:RXRa (NR concentration 270 nM, RXRa partner concentration 90 nM)
# In short: as §1
# [20] = test system: PPARg:RXRa (NR concentration 180 nM, RXRa partner concentration 90 nM)
# In short: as §1
Sequence,PBM binding z-score [1],PBM binding z-score [2],PBM binding z-score [3],PBM binding z-score [4],PBM binding z-score [5],PBM binding z-score [6],PBM binding z-score [7],PBM binding z-score [8],PBM binding z-score [9],PBM binding z-score [10],PBM binding z-score [11],PBM binding z-score [12],PBM binding z-score [13],PBM binding z-score [14],PBM binding z-score [15],PBM binding z-score [16],PBM binding z-score [17],PBM binding z-score [18],PBM binding z-score [19],PBM binding z-score [20]
CCTTACGGGTCGCTGACAGGTTATAGCATTTGGA,0.72,1.23,-0.237,0.781,-0.428,1.71,0.371,-0.323,-0.0613,0.346,0.0988,-0.356,-0.76,0.641,1,-0.0348,1.68,-0.0216,1.18,
ATCTGTAGGTTAGGGTCATTCAGAAAGTAGGGAA,4.95,4.18,1.54,4.44,2.08,4.99,4.32,2.09,3.76,2.86,3.74,,2.08,3.23,4.42,2.1,5.21,2.2,3.58,4.27
CGAAGTAGGTCAAAGGACAGTGAAAGGCGACGTA,4.62,3.33,0.269,2.23,-0.098,5.66,8.99,8.23,9.73,8.31,8.72,,4.59,2.49,1.66,0.0557,2.53,0.312,3.93,10.5
CATACACGGTCAGCTAGGCCAGAGTAGGGACGGC,0.00236,0.294,-0.0294,-0.523,0.421,-0.409,-0.257,-0.34,-0.382,-0.275,0.556,0.102,0.44,0.0796,-0.388,-0.264,-0.295,0.385,2.49,
TCTAGTTGGTCACGGAGGTCACACGCGACGGGTA,3.47,3.74,2.9,3.14,0.904,3.95,4.08,3.3,3.9,2.46,4.38,1.06,1.9,3.12,4.55,1.5,4.54,1.78,3.87,
CGAACTAGGTCAAAGGACAGTGGAAGGCGACGTA,3.72,2.62,-0.0912,1.47,-0.761,5.49,8.34,8.02,9.05,8.19,8.49,,1.31,1.21,0.947,-0.227,1.74,0.262,3.93,9.71
CGAACTAGGACAAAGGACAGTGAAAGGCGACGTA,-0.156,-0.553,-0.411,-0.765,-0.967,2.45,5.78,3.93,5.64,4.53,4.05,,-0.402,0.327,-0.405,-0.257,-0.272,-0.328,1.12,5.34
TCTTGTAGATCAAAGCTTAAGAAAGCCGAAGCCT,-0.314,0.0464,-0.571,-0.365,-0.532,0.317,1.5,2.55,2.08,1.63,0.218,-0.031,-0.413,-0.405,-0.275,-0.758,-0.177,-0.517,-0.506,
CGAACTAGGTCCTTGACAGGACAGTGAATAGTAA,-0.28,-0.522,0.156,-0.566,-0.907,0.107,0.252,-0.201,-0.145,3.56,2.67,-0.17,0.14,-0.238,-0.527,-0.0323,-0.228,-0.233,-0.0437,
CGAACTAGGACACCAGGACAGTGAAGAGGTTGGA,-0.0401,-0.43,-0.083,-0.854,-0.923,0.865,1.33,0.527,0.812,6.02,5.32,,-0.0745,0.381,-0.661,-0.233,-0.0962,0.279,0.552,2.08
CGAACTAGGTAAAAGGACAGTGAAAGGCGACGTA,-0.23,-0.378,-0.301,-0.371,-0.583,3.16,6.57,5.66,7.51,5.32,4.9,,0.0504,0.371,-0.425,-0.442,-0.202,-0.518,1.09,5.26
AGTCAAAGGTCACTAGGTAACGTAAGATTCAGCT,7.63,6.45,2.46,5.48,2.78,6.42,8.5,6.26,8.47,5.65,7.5,1.54,0.924,4.05,4.94,1.04,5.94,2.79,,
CAAACTAGGTCACCAGGACAGTGAAGAGGTTGGA,4.67,2.73,0.391,1.92,0.0732,5.18,7.14,5.2,7.09,8.41,8.88,,1.44,2.71,1.87,0.166,2.97,0.827,4.28,9.26
CGAACTAGGTCAAAGGACAATGAAAGGCGACGTA,3.98,2.65,0.155,1.92,-0.0883,5.61,8.49,8.29,9.41,7.79,8.35,,0.575,1.69,1.5,0.00867,2.52,0.325,3.85,10.3
CGAACTAGGTCAGCAGGACAGTGAAGAGGTTGGA,1.24,0.718,-0.103,0.384,-0.892,3.76,5.16,2.12,4.13,7.67,7.57,,0.821,0.528,0.361,-0.536,0.95,-0.352,3.61,5.96
